In PubChem BioAssay AID493191 (Broad Institute, 2011):
The whole screen tested about 1,300 compounds, of which about 330 (25%) were called active. How the calls were made is not given here. A selection follows. Potency and affinity values are given separately.

test: MALME3 melanoma cell viability loss, dose response, orthogonal assay for MITF inhibitor project, CellTiter-Glo, cherry-picked (AID 493191); conditions: CellTiter-Glo luminescence, 24 h; series mostly up to 35 µM; activity change, negative = inhibition: at the top concentration

| Structure (SMILES) | activity change, negative = inhibition |
| --- | --- |
| Cc1ccc2oc(Nc3nc(C)c(C)c(C)n3)nc2c1 | -2.9% (inactive) |
| C=C1C(=O)C2=CC1CCC(=O)C1(C)CCC(OC(C)=O)C(C)(C)C1CC2O (stereo not given) | -43.8% (inactive) |
| N/C(=N\OC(=O)c1ccccc1Cl)c1cccc([N+](=O)[O-])c1 | 3.35% (inactive) |
| O=C(NC(=S)Nc1ccccn1)c1cccc([N+](=O)[O-])c1 | -0.338% (inactive) |
| CCOc1ccc2nc(C)cc(Nc3cccc([N+](=O)[O-])c3)c2c1 | -64.2% (inactive) |
| COC(=O)c1ccc(Nc2cc(C)nc3ccc(C)cc23)cc1 | -5.79% (inactive) |
| Clc1ccc(-c2c[n+](Cc3cccc(Cl)c3)c3n2CCC3)cc1 | -3.77% (inactive) |
| O=c1c2ccccc2cnn1CCOc1ccccc1 | -21.9% (inactive) |
| CS(=O)(=O)c1ccc2nc(NC(=O)c3ccccc3)sc2c1 | -14% (inactive) |
| O=[N+]([O-])c1cc(C(F)(F)F)ccc1NCCc1ccccn1 | 3.81% (inactive) |
| CS(=O)(=O)c1ccc(C(=O)OCC(=O)NCc2cccs2)cc1[N+](=O)[O-] | -38.8% (inactive) |
| O=C(O)c1cccc(NC(=O)c2cccc(NC(=O)C3CCCO3)c2)c1 (stereo not given) | 2.35% (inactive) |
| Cc1ccc(C(=O)N/N=C\c2ccc([N+](=O)[O-])s2)cn1 | -42.5% (inactive) |
| O=C(N/N=C/c1ccc([N+](=O)[O-])s1)c1ccccc1 | -49.8% (inactive) |
| C=C1CCC[C@]2(C)C[C@H]3OC(=O)C(CN4CCCCC4CO)[C@H]3CC12 (stereo not given in full) | 18% (inactive) |
| COc1cc(SC)ccc1C(=O)Nc1ncc(C)s1 | -18.2% (inactive) |
| O=C(NCc1ccccc1)C(=O)Nc1cccc(C(=O)O)c1 | 3.68% (inactive) |
| CC(C)(C)c1cc(NCCCn2ccnc2)n2ncc(-c3ccccc3)c2n1 | -26.9% (inactive) |
| Nc1ccc(-c2nc3c(Cl)cc(N)cc3[nH]2)cc1 | 7.31% (inactive) |
| Cc1c(C#N)c(O)n(CCO)c(=O)c1N=Nc1ccc2c(c1)COC2=O | -14.4% (inactive) |
| CCN(CC)c1ccc(/C=N/NC(=O)c2cccc(S(=O)(=O)N3CCOCC3)c2)c(O)c1 | -15.7% (inactive) |
| CCSc1nnc(NC(=O)C2CCCCC2)s1 | 6.64% (inactive) |
| O=C(CCl)N(c1ccccc1)c1c[nH]c2ccccc12 | -41.4% (inactive) |
| O=C(CCl)N(Cc1cc(=O)[nH]c2ccccc12)c1ccccc1 | -29.2% (inactive) |
| Fc1ccccc1-c1nc(-c2ccncc2)no1 | -6.62% (inactive) |

| Structure (SMILES) | activity change, negative = inhibition |
| --- | --- |
| Clc1cccc(-c2nc(-c3ccccn3)no2)c1 | -33.8% (inactive) |
| Clc1ccccc1CSc1nnc(-c2ccncc2)o1 | -8.1% (inactive) |
| CCOc1ccc(N(CC(=O)Nc2ccc(OC)cc2)S(C)(=O)=O)cc1 | -6.34% (inactive) |
| CCC(=O)Nc1cc2nn(-c3ccc(C)cc3)nc2cc1C | 5.18% (inactive) |
| CC(=O)SC(C[N+](=O)[O-])c1cn(C(C)=O)c2ccccc12 (stereo not given) | -33.7% (inactive) |
| CC1Cc2ccccc2N1C(=O)c1ccc(Br)o1 (stereo not given) | -23.8% (inactive) |
| CCOC(=O)/C=c1/s/c(=C/c2ccc3cc(OC)ccc3c2)c(=O)n1CC(=O)NCC1CCCO1 (stereo not given) | -15.4% (inactive) |
| O=C(Nc1ccc(-c2cn3c(n2)SCC3)cc1)c1ccco1 | -3.35% (inactive) |
| O=[N+]([O-])c1ccc(N/N=C/C=C/c2ccco2)cc1 | -6.15% (inactive) |
| C/C(=N\NC(=O)COc1ccccc1-c1ccccc1)c1ccccn1 | -23% (inactive) |
| C/C(=N\NC(=O)C1COc2ccccc2O1)c1ccccn1 (stereo not given) | -16.7% (inactive) |
| O=C(NC1=NCCS1)C1COc2ccccc2O1 (stereo not given) | -18.9% (inactive) |
| C=CCOc1ccc(/C=C2\SC(=S)N(CCC(=O)O)C2=O)cc1 | 8.72% (inactive) |
| Cc1c(C#N)c(NC(=O)CCl)n(Cc2cccs2)c1C | -41.2% (inactive) |
| O=C(NCc1cccs1)c1nc2c(nnn2Cc2ccccc2Cl)c(=O)[nH]1 | 0.593% (inactive) |
| CC(=O)Oc1c(C(=O)c2nnc(C)o2)c(=O)n(Cc2ccccc2)c2ccccc12 | -19.6% (inactive) |
| Cc1occc1C(=O)N/N=C/c1ccc(OCc2ccccc2)cc1 | -1.16% (inactive) |
| Cc1ccc(OCC(=O)N/N=C/c2ccc([N+](=O)[O-])o2)cc1 | -39.6% (inactive) |
| COc1ccc(/C=N/NC(=O)Cc2cccs2)cc1 | -1.89% (inactive) |
| Cc1ccc(SCCC(=O)N2CCC(C)CC2)cc1 | 7.77% (inactive) |
| Cc1cc(/C=C(\C#N)C(=O)O)c(C)n1CC(C)C | 11.7% (inactive) |
| Cc1ccc(SCCSc2ncccn2)cc1 | -13.9% (inactive) |
| Nc1c(-c2ccccc2)cnc2c(-c3ccccc3)cnn12 | -2.55% (inactive) |
| COc1ccccc1OCCN1CSC(=S)N(C)C1 | -42.5% (inactive) |
| O=C(Nc1ccc(F)cc1F)c1cc2ccccc2oc1=O | 6.79% (inactive) |

| Structure (SMILES) | activity change, negative = inhibition |
| --- | --- |
| COc1ccc(C(=O)CN2Cc3ccccc3C2=N)cc1 | -7.91% (inactive) |
| O=C(Nc1ccccc1)O/N=C/c1ccc(F)cc1 | -5.62% (inactive) |
| CC1(C)Cc2c(sc(NC(=O)c3ccc4ncsc4c3)c2C(N)=O)C(C)(C)N1 | -0.009% (inactive) |
| CCCN(CCC)C1=CC(=[N+]2CCCC2)CC(C)(C)C1 | -17.8% (inactive) |
| O=C(N/N=C/c1ccc(F)cc1)c1c(O)c2ccccc2[nH]c1=O | -2.15% (inactive) |
| CC(C)C(=O)Nc1cccc(NC(=O)c2cc3ccccc3o2)c1 | -6.15% (inactive) |
| Cc1ccc(NC(=O)c2cc3ccccc3oc2=O)cc1S(=O)(=O)N(C)C | -37.5% (inactive) |
| Cc1ccc(-c2nc(C#N)c(NCc3ccco3)o2)cc1 | -2.18% (inactive) |
| Cc1ccc2c(COC(=O)c3n[nH]c4ccccc34)cc(=O)oc2c1 | -17.5% (inactive) |
| N#C/C(C(=O)c1ccccc1)=C1/CCCCCN1 | -9.1% (inactive) |
| COc1ccc2c(c1OC)C(=O)N(c1ccc(C)cc1)C2 | -3.44% (inactive) |
| CCOc1cc(/C=C(/C#N)c2ccc(Cl)cc2)cc(Cl)c1OCC(=O)O | 13.5% (inactive) |
| O=C(Nc1ccc2nc3n(c(=O)c2c1)CCCCC3)c1cc([N+](=O)[O-])ccc1F | -16% (inactive) |
| CC(C)(C)C(=O)Nc1cc2nn(-c3ccccc3)nc2cc1Cl | -14.6% (inactive) |
| Oc1ccc(-c2nnc(SCC3CCCCC3)o2)cc1 | -10.5% (inactive) |
| CC(=O)c1cccc(Nc2nc(-c3cccnc3)cs2)c1 | -5.43% (inactive) |
| CCOc1cc(/C=C\[N+](=O)[O-])ccc1OCC(=O)N1CCOCC1 | -26.9% (inactive) |
| C/C(=N/Nc1nc(C)c(C)s1)c1cccc([N+](=O)[O-])c1 | -0.825% (inactive) |
| CCOc1ccccc1NC(=O)C1C2CCC(O2)C1C(=O)O (stereo not given) | 22.9% (inactive) |
| Cc1cc(/C(N)=N/OC(=O)Nc2ccc(Cl)cc2)no1 | 0.994% (inactive) |
| COc1ccccc1/C=C/C=N/NC(=O)c1cccs1 | 9.36% (inactive) |
| COc1ccc(NC(=O)c2cc3ccccc3oc2=O)c(OC)c1 | -10.4% (inactive) |
| COc1cccc(/C=N/NC(=O)c2cccs2)c1 | 4.46% (inactive) |
| Cc1ccccc1OCC(=O)Nc1cccc(C(=O)O)c1 | 6.99% (inactive) |
| COc1ccc(-c2noc(-c3cccs3)n2)cc1OC | 3.3% (inactive) |
